Test results taken from PubChem BioAssay AID1259398 (Fisher Drug Discovery Resource Center, 2018).
Values joined by “and” are separate entries in the source; they are usually repeats but may differ in a detail not shown here. Equal values may be shown once. The campaign covered roughly 290,000 compounds. About 230 (0.079%) were called active. Cut-off read from the data, not from the text of the source: active = inhibition above about 40%; inactive = the rest. Only a selection was taken, and actives are over-represented in it overall. The source holds several records for some structures; these can differ, active in one and inactive in another.

These compounds were tested against Cyclic GMP-AMP synthase (Homo sapiens) (UniProt Q8N884) (assay: Primary biochemical luminescence assay for human cyclic GMP-AMP synthase inhibitors (AID 1259398;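 note: 0% = vehicle reaction and 100% = reaction without DNA for no activity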)). Settings: recombinant h-cGAS, ATP depletion, Kinase-Glo luminescence; at 12.5 µM; stronger effect = higher value.
Chain of Cyclic GMP-AMP synthase (Homo sapiens) (Q8N884 whole entry, looked up): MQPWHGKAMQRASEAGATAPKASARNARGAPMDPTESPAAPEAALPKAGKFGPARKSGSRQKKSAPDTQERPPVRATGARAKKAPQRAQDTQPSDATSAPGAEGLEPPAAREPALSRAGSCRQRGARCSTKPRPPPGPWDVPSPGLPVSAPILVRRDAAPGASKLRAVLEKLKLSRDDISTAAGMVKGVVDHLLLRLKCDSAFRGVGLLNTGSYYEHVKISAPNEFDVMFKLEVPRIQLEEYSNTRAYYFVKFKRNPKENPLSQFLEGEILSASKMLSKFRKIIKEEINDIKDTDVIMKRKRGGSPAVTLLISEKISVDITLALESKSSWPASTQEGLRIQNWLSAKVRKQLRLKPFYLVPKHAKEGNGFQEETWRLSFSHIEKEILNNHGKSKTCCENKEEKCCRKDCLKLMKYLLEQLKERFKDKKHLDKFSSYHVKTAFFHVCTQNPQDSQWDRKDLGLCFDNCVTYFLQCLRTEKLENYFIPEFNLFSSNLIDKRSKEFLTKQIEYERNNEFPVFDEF

Structure (SMILES)	inhibition
COCc1c(Br)c(C)nc(OCC(=O)N/N=C\c2cc(I)c(OCc3ccccc3Cl)c(OC)c2)c1C#N	-3.7% (inactive)
Cc1cc(NC(=O)Cc2cccs2)n(-c2nc(-c3cccs3)cs2)n1	-2.04% (inactive)
CCOC(=O)c1sc(NC(=O)CCCl)c(C(=O)OCC)c1C	-5.41% (inactive)
CCCCCN(CC(=O)N(CCCC)Cc1cccn1Cc1ccc(Br)cc1)C(=O)c1ccc2c(c1)OCO2	-1.37% (inactive)
COc1ccc(-c2nnc(SCC(=O)N/N=C\c3ccccn3)n2-c2ccccc2)cc1OC	1.79% (inactive)
CC(Cn1cncn1)NC(=O)C1CCN(C)C(=O)C1 (centres undefined)	-9.85% (inactive)
Oc1c(Cl)cc(Cl)c(Cl)c1Cc1c(O)c(Cl)cc(Cl)c1Cl	84.9% (active) and 0.133% (inactive)
Cc1ccsc1C(=O)N1CCCC(CNC(=O)c2ccc(-c3ccccc3)cc2)C1 (centres undefined)	-7.02% (inactive) and -6.34% (inactive)
Nc1cc(-c2cccc(C(F)(F)F)c2)nn1-c1ccc(C(=O)NCc2ccc3c(c2)OCO3)cc1	-5.72% (inactive)
COc1ccc2cnn(-c3cccc(Cl)c3)c(=O)c2c1OC	-0.243% (inactive)
O=[N+]([O-])c1cc(S(=O)(=O)C(F)(F)F)ccc1Oc1ccc2oc3c(c2c1)CCCC3	50.2% (active)
Cc1cc(C)n(CC2CCN(C(=O)C3CCN(S(C)(=O)=O)CC3)CC2)n1	-9.09% (inactive)
Cc1cc(Nc2ccc3c(n2)C(=O)N(CC(=O)NCCCn2ccnc2)C3)n(C)n1	-11.5% (inactive)
CS(=O)(=O)c1ccc(Oc2ccc3sc(=O)oc3c2)c([N+](=O)[O-])c1	-8.14% (inactive)
CCn1nc(C(=O)O)c2c1CCC(N(C)CCn1ccnc1C)C2 (centres undefined)	-7.94% (inactive)
Cc1cc(C(=O)N2CCC(N(C)C)C2)ccc1NC(=O)c1ccco1 (centres undefined)	-11.4% (inactive)
O=C(c1cn[nH]c1-c1ccc(F)cc1)N1CCN(S(=O)(=O)c2ccccc2)CC1	-8.02% (inactive)
Cc1[nH]c(/C=C2\C(=O)Nc3ccc(S(=O)(=O)Cc4c(Cl)cccc4Cl)cc32)c(C)c1C(=O)N1CCC[C@@H]1CN1CCCC1	63.1% (active)
CC(NCc1ccccc1Cn1cccn1)C(=O)NC1CCCC1 (centres undefined)	-4.67% (inactive)
CC(=O)CC1(O)C(=O)Nc2ccc(I)cc21 (centres undefined)	2.23% (inactive)
Cc1n[nH]c(=O)c2c(NC(=O)CSc3nnc(C)n3C3CC3)oc(C)c12	-6.69% (inactive)
O=C(OCC(=O)N1CCCC1c1ccc(Cl)c(Cl)c1)C1CCOC1 (centres undefined)	-2.27% (inactive)
O=C(CSc1nc(=O)n(CCCN2CCOCC2)c2c1CCC2)N1CCc2ccccc21	-6% (inactive)

Structure (SMILES)	inhibition
CC(CN1CCOCC1)NC(=O)N1CCCc2cc(F)c(F)cc21 (centres undefined)	-4.63% (inactive)
CC(C(=O)N1CCCCCC1)N1CCCC(C(=O)Nc2ccccc2)C1 (centres undefined)	-13.6% (inactive)
CC(=O)N(c1ccccc1)C1C=C(Nc2ccccc2)C(=O)C1 (centres undefined)	-10.4% (inactive)
CC(C)n1nccc1NC(=O)CN(C)S(=O)(=O)c1ccc(Cl)s1	-6.6% (inactive)
O=C(CCSCc1ccccn1)NCc1ccc(Br)s1	-8.25% (inactive)
CCc1ccc(C2C(C#N)C(=N)SC(=N)C2C#N)cc1 (centres undefined)	-0.735% (inactive)
CN(C)c1ccc(N2CC(=O)C(c3nc(-c4cccc(Cl)c4)cs3)C2=N)cc1 (centres undefined)	148% (active)
CC1c2ccsc2CCN1C(=O)Cc1csc(-c2ccsc2)n1 (centres undefined)	-10.7% (inactive)
CC1CCCN(c2nn3c(C(=O)NCCN4CCCCCC4)cc(=O)nc3s2)C1 (centres undefined)	-1.82% (inactive)
Cc1ccc(Nc2nc(N3CCN(c4ccc(F)cc4)CC3)nc3nccnc23)c(C)c1	-2.31% (inactive)
CC1(C(=O)NCc2cccs2)CCN1Cc1ccc2c(c1)OCCO2 (centres undefined)	-11% (inactive)
Cc1noc(C)c1CN1CCN2C=C(C(=O)NC3CCc4ccccc43)OC2=NC1=O (centres undefined)	-7.38% (inactive)
CCOC(=O)c1cc(-c2ccccc2)sc1NC(=O)CC1CCCC1	-6.75% (inactive)
O=C(c1cnc(-c2ccncc2)nc1)N1CCOC(CCCc2ccccc2)C1 (centres undefined)	-8.45% (inactive)
C=CCN(CC(=O)Nc1ccccc1C#N)S(=O)(=O)c1c(C)cc(C)cc1C	-5.26% (inactive)
OC(COCc1ccco1)CN(Cc1ccccc1)C1CC1 (centres undefined)	1.45% (inactive)
Cc1ccc(CN(CCc2c[nH]c3ccccc23)C(=O)CN(C(=O)c2ccc([N+](=O)[O-])cc2)C(C)C)cc1	-6.46% (inactive)
Cc1cc(C(=O)O)ccc1S(=O)(=O)N(C)c1cc(F)ccc1F	-8.29% (inactive)
C=CCNCc1cnc(S(=O)(=O)Cc2ccc(F)cc2)n1C(C)C	-5.49% (inactive)
COCCNC(=O)Cn1nc2c(c1NC(=O)Cc1ccc(F)cc1)CSC2	-6.17% (inactive)
Nc1ccc(NC(=S)NCc2ccco2)cc1[N+](=O)[O-]	-4.64% (inactive)
COc1cccc(CN2CCCN(c3nc(Cc4ccccc4)nc4c3c(C)nn4-c3ccc(F)cc3)CC2)c1	-3.74% (inactive)
CC(C)CC(CNc1ccc(S(=O)(=O)N2CCCCC2)cc1[N+](=O)[O-])N1CCOCC1 (centres undefined)	-5.16% (inactive)

Structure (SMILES)	inhibition
Cc1ccc(S(=O)(=O)Oc2c(CO)cc(C)cc2CO)cc1	-8.05% (inactive)
CCOC(=O)C1(C)CCCN1C(=O)c1cc(C)on1 (centres undefined)	-5.23% (inactive)
CCCc1nnc2sc(Cc3csc(C)n3)nn12	-7.66% (inactive)
O=C(c1cc(Cl)c2nc3ccccn3c(=O)c2c1)c1cc(F)ccc1O	-5.02% (inactive)
O=C(CCC1CCN(C(=O)c2cccc(-n3cccn3)c2)CC1)Nc1ccccc1	-9.6% (inactive)
COc1cc(C(=O)n2nc(C)c(Sc3ccccc3[N+](=O)[O-])c2C)cc(OC)c1OC	-6.71% (inactive)
COC(=O)c1c(C)[nH]c(C(=O)N2CCCC2c2ccc(OC)cc2)c1C (centres undefined)	-3.09% (inactive)
COc1cccc(-c2nc(OCc3ccc(F)cc3)nn2-c2cccc(NC(=O)C3CCC3)c2)c1	-6.9% (inactive)
CN1CCn2nc(C(=O)NC(c3ccccc3)c3ccco3)cc2C1 (centres undefined)	-5.91% (inactive)
CS(=O)(=O)c1ccc(-c2ccc(NS(=O)(=O)c3cccs3)cc2)nn1	-9.35% (inactive)
CCC1CSC(=Nc2ccc(Cl)cc2)N1C(=O)c1ccc(C)nc1 (centres undefined)	-0.466% (inactive)
O=C(Nc1ccc(F)cc1)c1csc(CSc2nnc(Cc3ccccc3)n2-c2cccc(Cl)c2)n1	5.96% (inactive)
C(=C\c1ccccc1)/CSc1nnc2c(n1)[nH]c1ccccc12	-6.1% (inactive)
CCCCC(=O)N(C)c1c(C)nc2ccc(C(=O)NCCCN3CCCC3=O)cn12	-4.09% (inactive)
CC(=O)CC1C(CC(=O)O)C1(C)C (centres undefined)	-5.25% (inactive)
CCc1[nH]n(-c2ccc(Cl)c(Cl)c2)c(=O)c1C1=C([n+]2cccc(C)c2)C(=O)N(CC(C)C)C1=O	-10.4% (inactive)
COc1cn(CC(=O)NCc2ccc3c(c2)OCO3)c(CSc2ncccn2)cc1=O	-5.34% (inactive)
COc1cccc(CN2CCC(C(=O)NC(c3cccc(OC)c3)c3ccccn3)CC2)c1 (centres undefined)	-3.62% (inactive)
Cc1ccc(CSc2nc(=O)n(CCO)c3c2CCC3)cc1	-6.25% (inactive)
Cn1cc(CN2CCN(c3ccc(Cl)cn3)CC2)c(-c2ccc3c(c2)OCCO3)n1	-7.9% (inactive)
Cc1cc(-c2n[nH]c(=O)n2CCc2ccc(F)cc2)n(C)n1	2.4% (inactive)
CCOC(=O)C1CCCN(Cn2c(=O)c3ccccc3n3nc(C)cc23)C1 (centres undefined)	-0.416% (inactive)
Cc1ccc(CN(Cc2nc3cc(C)ccc3o2)C(=O)CC(C)C)cc1	-3.11% (inactive)

Structure (SMILES)	inhibition
CC(C)CNC(=O)c1c(O)nc2sccn2c1=O	-9.43% (inactive)
O=C(NCc1n[nH]c(=S)n1C1CC1)c1noc2c1CCCC2	-5.91% (inactive)
O=C(O)CCCc1ccc(Br)s1	74.1% (active)
CN1CCN(Cc2cc(F)ccc2-n2cccn2)CC1CCO (centres undefined)	-8.61% (inactive)
Cc1cccc(S(=O)(=O)N2CCN(c3cc(-n4ccnc4)nc(C)n3)CC2)c1	-1.12% (inactive)
O=C(NCCc1ccccc1)c1cc(NC(=O)C(c2ccccc2)c2ccccc2)ccc1N1CCCCC1	-3.47% (inactive)
COc1nc(C)cc(C)c1CNC(=O)C(=O)N1CCc2ccccc21	4.25% (inactive)
CCC(C(=O)N(CC(=O)N1CC(=O)N(c2cccc(Cl)c2C)C1)Cc1ccco1)c1ccccc1 (centres undefined)	-7.01% (inactive)
CCc1nc2ccc(C(=O)NCCNC(C)=O)cn2c1N(CC)Cc1cccc(Br)c1	-6.29% (inactive)
Cc1nn(C)c2ncc(C(=O)NCCn3cnnc3C(C)C)cc12	1.28% (inactive)
CCC(CO)N(Cc1ccc(F)cc1)Cc1c(C)nn(C)c1Cl (centres undefined)	-10.3% (inactive)
N#CC(=C1NS(=O)(=O)c2ccccc21)c1nc2ccccc2n1Cc1ccccc1	-6.01% (inactive)
Cc1ccc(NC(=O)C2C(C=C(Cl)Cl)C2(C)C)cc1 (centres undefined)	-4.28% (inactive)
O=C(C=Cc1ccc(Br)o1)NC1CCCCCC1	-5.99% (inactive)
COc1cc(CN(C)C(=O)c2cc(N3CCN(c4cccc(C(F)(F)F)c4)CC3)nc3ccccc23)cc(OC)c1OC	-6.59% (inactive)
CC1CC(=O)C2C=Nc3ccccc3N=C2C1 (centres undefined)	-2.79% (inactive)
COCCNC(=O)c1ccc(CSc2nnc(Cc3ccccc3)n2-c2ccc(OC)cc2)cc1	5.06% (inactive)
Cc1ccc(OC(C)C(=O)N(C)C2CCS(=O)(=O)C2)c(Br)c1 (centres undefined)	-12.8% (inactive) and -9.58% (inactive)
CCc1cnc(COc2ccc(OC3CCCCNC3=O)cc2)o1 (centres undefined)	-10.1% (inactive)
CCc1cnc2c(c1SCc1cccc(C(F)(F)F)c1)c(=O)n(C)c(=O)n2C	-9.29% (inactive)
